Source: PubChem BioAssay
An excerpt weighted towards active compounds, which were near 3.4% of everything screened.
Shn3 3UTR inh: inhibitors of Schnurri-3 3'UTR reporter in osteoblasts; Clone20 osteoblast Shn3 3'UTR firefly luciferase, 24 h; inhibition, % at 12.5 µM; hit rate 0.52% among 360,000; AID 588674;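 active means mean inhibition of at least 75% with every replicate also reaching 75%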
HIF-2a block: blocks HIF-2a reporter activity; 786-0 RCC cells HIF-2a reporter, luciferase luminescence, overnight; AID 624352; hit rate 0.72% among 360,000; inhibition, % at 18.8 µM;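 active means inhibition of the luminescence signal of 40% or more relative to plate controls, in a single-dose primary screen at 18.75 µM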
TROY signal inh: TROY signaling inhibition; inhibition, % at 10 µM; hit rate 0.98% among 360,000; Q293 LMP1-TROYcd NF-kB luciferase reporter, 4 h;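 active means compounds whose plate-normalised and pattern-corrected inhibition of the luciferase reporter signal at the single screening dose is 50% or more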
TRPM1 prom inh: inhibitors of MITF-driven TRPM1 promoter in melanoma cells | inhibition, % at 12.5 µM | SK-MEL-5 TRPM1 promoter luciferase, 24 h | hit rate 0.83% among 330,000 | AID 488899;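 active means mean inhibition across replicates of 60% or more, whatever share of single replicates reaches that level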
LMP1 NFkB inh: reduces LMP1-driven NF-kappaB luciferase signal | inhibition, % at 12.5 µM | hit rate 0.69% among 350,000 | LMP1-induced NF-kappaB luciferase reporter cells, luminescence; in the data active means inhibition above about 41%
TWEAK Fn14 block: inhibitors of TWEAK-Fn14 interaction signaling; TWEAK-stimulated Fn14 reporter cells, luciferase luminescence, 8 h; inhibition, % at 10 µM; hit rate 2% among 360,000; in the data active means inhibition above about 50%
Large screens that a line does not name were inactive.

Cc1ccc(C2=NC(C(F)(F)F)(C(F)(F)F)c3c(n(-c4ccc(F)cc4)c(=O)[nH]c3=O)N2)cc1	none
CC(=O)N1Cc2cc(C(=O)NCC(F)(F)F)nc(-c3cccc(-c4cc5ccccc5o4)c3)c2[C@H]1CCO	none (no result: Shn3 3UTR inh, TRPM1 prom inh, LMP1 NFkB inh)
COC1OC2COC(c3ccccc3)OC2C(O)C1NC(C)=O (centres undefined)	none
CC(=O)Nc1cc2c(cc1[N+](=O)[O-])-c1ccccc1C2=NO	none
c1ccc(Cc2c(-c3ccccc3)nc3c4ccccc4ccn23)cc1	none (no result: TRPM1 prom inh)
Cc1ccc(SCCC(=O)OCC(=O)NCC2CCCCC2)cc1	none
CC(=O)Nc1cccc(C(=O)/C=C/c2ccc(C)cc2)c1	TWEAK Fn14 block 71
O=C(c1ccncc1)N1N=C(c2ccc(Br)cc2)CC1c1ccccc1O (centres undefined)	none
CC12CCC(=O)C=C1CCC1C2CCC2(C)C(c3csc(N)n3)CCC12 (centres undefined)	TROY signal inh 51, TWEAK Fn14 block 57
Cc1c(C(=O)Nc2cccc(Cl)c2)oc2ccc(S(=O)(=O)N3CCC4(CC3)OCCO4)cc12	TWEAK Fn14 block 62.4
CCCNC(=O)NS(=O)(=O)c1ccc(Cl)cc1	LMP1 NFkB inh 58.5
COC(=O)c1cc(S(=O)(=O)N2CCN(Cc3ccccc3)CC2)cn1C	none
COc1ccccc1N1CCN(C2CCCN(C(=O)c3cc(C(C)C)on3)C2)CC1 (centres undefined)	none (no result: TRPM1 prom inh)
COc1ccc(CC2(CO)CCN(CC3=Cc4cc(Cl)ccc4OC3)CC2)cc1	Shn3 3UTR inh 90
CC12CCC(C(=O)N(c3nccs3)C1=O)C2(C)C (centres undefined)	Shn3 3UTR inh inconclusive
CCC(C(=O)NCc1ccco1)n1nc(C)n2c(cc3occc32)c1=O (centres undefined)	none
O=C(COc1ccc(C(=O)c2ccc(F)cc2)cc1)Nc1cccc(S(=O)(=O)N2CCOCC2)c1	TROY signal inh 54, TWEAK Fn14 block 57
O=C(CSc1nc2ccc([N+](=O)[O-])cc2[nH]1)NC1CCCCCC1	TWEAK Fn14 block 61.4
CO[C@@H]1CN(C)C(=O)c2ccc(NC(=O)C3CCCC3)cc2OC[C@@H](C)N(Cc2ccc(F)cc2)C[C@H]1C	none (no result: Shn3 3UTR inh, TROY signal inh, TRPM1 prom inh, LMP1 NFkB inh, TWEAK Fn14 block)
COc1ccc2sc(N(CCCN(C)C)C(=O)c3nc4ccccc4s3)nc2c1	none
COc1ccc(NC(=O)c2cc3c(s2)CCC(C)C3)cc1S(=O)(=O)N1CCOCC1 (centres undefined)	TROY signal inh 51, TWEAK Fn14 block 79
CCOc1ccc(/C=C2\SC(=S)N(CCCC(=O)NCCCN3CCOCC3)C2=O)cc1	HIF-2a block 71, LMP1 NFkB inh 55
O=C(Nc1ccc2c(c1)OCO2)C1CCCN(S(=O)(=O)Cc2ccccc2)C1 (centres undefined)	none
COC(=O)[C@H](Cc1ccccc1)NC(=O)N(C)Cc1ccccc1	none
CCC(C)C(NS(=O)(=O)c1ccc(C)cc1)C(=O)O (centres undefined)	none
O=C(c1cc(C(=O)NCCc2ccccc2)c(=O)n(CCc2ccccc2)c1)c1cc(Cl)ccc1O	TWEAK Fn14 block 66.2
CCC(CC)C(=O)Nc1ccc(Sc2ccc([N+](=O)[O-])cc2)cc1	TROY signal inh 54.6
Cc1ccccc1-c1cc2c(nn1)-c1ccccc1C2=O	TROY signal inh 85
O=C(c1ccc(S(=O)(=O)Cc2ccccc2F)c([N+](=O)[O-])c1)N1CCCCCC1	none
CCOc1ccc(C(=O)Nc2cccc(C)n2)cc1	TWEAK Fn14 block 63
Cc1ccc(-c2nc3cc(NC(=O)C(C)C)ccc3o2)cc1C	TROY signal inh 80.3, TWEAK Fn14 block 86.2
CCOc1cc(/C=N/NC(=O)c2cc(-c3cccc(OC)c3)nc3ccccc23)ccc1O	TROY signal inh 58, TWEAK Fn14 block 78 (no result: TRPM1 prom inh, LMP1 NFkB inh)
CCCCN(CC)C(=S)Nc1ccc2nc(N3CCN(C)CC3)cc(C)c2c1	TROY signal inh 67.8, TWEAK Fn14 block 54.8
COC(=O)c1ccc(-n2ccnc2)cc1	none
c1ccc(-c2csc(NNC3=NCCCCC3)n2)cc1	TROY signal inh 52.8
Cc1ccc(S(=O)(=O)N(CC(=O)Nc2cccc(C)c2C)C(=O)N2CCN(C)CC2)cc1	none
CC(C)C[C@H]1CN([C@@H](CC(C)C)CN2CCC[C@H]2CN2C(=O)C(=O)NC[C@@H]2Cc2ccc(O)cc2)C(=O)C(=O)N1CC1CCCCCC1	none (no result: Shn3 3UTR inh, TRPM1 prom inh, LMP1 NFkB inh)
COc1ccc(NC(=O)COC(=O)/C=C/c2ccc(OC)c(S(=O)(=O)N3CCOCC3)c2)cc1	LMP1 NFkB inh 54
CC1CCCC(NC(=O)CCNC(=O)c2ccc([N+](=O)[O-])cc2)C1C (centres undefined)	TWEAK Fn14 block 76
CCOc1ccc(NC(=O)CN(C)C(=O)c2ccc3c(c2)S(=O)(=O)N=C2CCCCCN23)cc1OCC	none
O=C(CN1CSCC1=O)N1CCN(S(=O)(=O)c2cc(C(F)(F)F)ccc2Cl)CC1	none
CCCNC(=O)c1ccccc1C(=O)NCCC	TWEAK Fn14 block 89.3
O=C(Nc1ccc2c(c1)OCCO2)C1CCN(C(=O)c2ccc(Br)cc2)CC1	none
Cc1cc(NC(=O)CSc2nc(-c3ccco3)cc(C(F)(F)F)n2)n(-c2ccccc2)n1	none
COc1ccc(CC(N)c2csc(NC(=O)c3ccccc3)n2)cc1 (centres undefined)	none (no result: TRPM1 prom inh, LMP1 NFkB inh)
Cc1ccc(C)c(C(=O)OCC(=O)NC(=O)NCc2ccccc2)c1	none (no result: TRPM1 prom inh)
CCOc1cc(/C=C(\C#N)C(=O)Nc2cccc(C(=O)O)c2)cc(Br)c1OC(=O)c1ccc(OC)cc1	TROY signal inh 62
Cc1cc(C)n(C2CCCCC2OC(=O)c2ccccc2F)n1 (centres undefined)	LMP1 NFkB inh 42.4
CN1c2ccccc2N(C)C1(C)c1ccccc1	none
Cc1ccc(C(=O)Nc2nc3ccccc3[nH]2)cc1	HIF-2a block 63.0, TROY signal inh 71.2, TRPM1 prom inh 73.2, LMP1 NFkB inh 63.4, TWEAK Fn14 block 97.4
O=C(N/N=C/c1ccc(F)cc1)c1cccc(NC(=O)c2ccccc2Cl)c1	none
O=C1C(Cl)=C(NCCN2CCCCC2)C(=O)c2ccccc21	Shn3 3UTR inh 95, HIF-2a block 87, TROY signal inh 54, TRPM1 prom inh 99, TWEAK Fn14 block 93
CC(=O)c1ccc(N2CCN(S(=O)(=O)c3ccc4c(c3)CC(C)N4C(=O)C3CC3)CC2)cc1 (centres undefined)	Shn3 3UTR inh 88.1
CCN(CC)CCNC(=O)c1c(C)n(-c2ccccc2)c2cc(Br)c(OC)cc12	TRPM1 prom inh 74
C[C@H]1CN([C@@H](C)CO)S(=O)(=O)c2ccc(Br)cc2O[C@@H]1CN(C)C(=O)Cc1ccccc1	none (no result: TRPM1 prom inh)
COc1cc(/C=N/NC(=O)c2cc(-c3ccccc3)nc3ccccc23)ccc1O	none
O=C(O)c1ccc(N/N=C/c2cn(Cc3ccccc3F)c3ccccc23)cc1	none
Cc1cc(=O)[nH]c(N/N=C/c2ccccn2)n1	Shn3 3UTR inh 89
CCC(=O)c1ccc(OCC(=O)Nc2cccc(S(=O)(=O)N3CCCCCC3)c2)cc1	TWEAK Fn14 block 54
O=C(O)c1ccc(Nc2ncnc3scc(-c4ccccc4)c23)cc1	TWEAK Fn14 block 55
